# Data published in PubChem BioAssay (NCATS).
# Activity calls are given as the source filed them. The rule behind the calls is not given here.
# System: HIV-1 nucleocapsid protein NCp7 (binding to TG oligonucleotide)
# Experiment: HIV Nucleocapsid (AID 346);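 note: potency is for inhibitors that block NC binding and lower polarization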
# Conditions: HIV-1 NC / fluorescein-TGTGTGTG probe, fluorescence polarization
# Outline: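 NCp7 100 nM + fluorescein TG4xF 10 nM; Hepes pH 7.5/250mM NaCl/1uM ZnCl2/0.004% PEG 20000; 1 hr RT; FP, 45 s exposure; oligo-only wells as negative control.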
# Potency is the fitted concentration of half-maximal effect.
row,Compound,Potency
1,COCC(=O)N1CCC[C@@]2(CCN(Cc3cc(C(F)(F)F)cc(C(F)(F)F)c3)C2)C1,> 20 µM (inactive)
2,COc1ccc(CNc2ncncc2-c2ccccc2Cl)c(OC)c1,> 20 µM (inactive)
3,N#Cc1ccc(CN2CC[C@@]3(CCCN(S(=O)(=O)c4ccccc4)C3)C2)cc1,> 20 µM (inactive)
4,CN(Cc1ccco1)c1cc(-c2cccc(C#N)c2)ncn1,> 20 µM (inactive)
5,Cc1cnc(CNc2ccnc(-c3ccc(C(=O)N(C)C)cc3)n2)cn1,> 20 µM (inactive)
6,CN(C)c1ncc2nc(-c3ccccc3)c(=O)n(Cc3ccc(F)cc3)c2n1,> 20 µM (inactive)
7,COc1ccc(-n2c(=O)c(-c3cc(F)cc(F)c3)nc3cnc(N(C)C)nc32)cc1,> 20 µM (inactive)
8,COc1cccc(Cn2c(=O)c(-c3cc(F)cc(F)c3)nc3cnc(N4CCOCC4)nc32)c1,> 20 µM (inactive)
9,O=C(c1cc(C(F)(F)F)cc(C(F)(F)F)c1)N1CCC[C@@]2(CCN(Cc3ccccc3)C2)C1,> 4 µM (inactive)
10,COCCn1c(=O)c(-c2ccc(F)cc2)nc2cnc(N3CCOCC3)nc21,> 20 µM (inactive)
11,CCNc1ncc2nc(-c3ccccc3)c(=O)n(Cc3ccc(F)cc3)c2n1,> 20 µM (inactive)
12,COc1ccc(Oc2ncc3nc(-c4ccccc4)c(=O)n(C[C@H]4CCCO4)c3n2)cc1,> 20 µM (inactive)
13,c1ccc(-c2cccc(N3CC[C@@]4(CCCNC4)C3)c2)cc1,> 20 µM (inactive)
14,O=C(c1csnn1)N1CCC2(CC1)CN(c1ccncc1)C2,> 20 µM (inactive)
15,COCCn1c(=O)c(-c2ccc(F)cc2)nc2cnc(OCc3ccccc3)nc21,> 20 µM (inactive)
16,CN1CCN(c2ccnc(-c3cccnc3)n2)CC1,> 20 µM (inactive)
17,COCC(=O)N1CCC2(CCCN(c3ccncc3)C2)CC1,> 20 µM (inactive)
18,CCNc1ncc2nc(C)c(=O)n(Cc3ccc(F)cc3)c2n1,> 20 µM (inactive)
19,N#Cc1ccc(CN2CCC3(CCNCC3)CC2)cc1,> 20 µM (inactive)
20,CS(=O)(=O)N1CCC2(CCN(c3ccccc3)CC2)CC1,> 20 µM (inactive)

row,Compound,Potency
1,COc1ccc(C(=O)N2CCC3(CC2)CN(c2ncccn2)C3)cc1,> 20 µM (inactive)
2,Cc1cnc(CNc2nc(-c3cccc(NS(C)(=O)=O)c3)nc3ccccc23)cn1,> 20 µM (inactive)
3,O=C(c1ccco1)N1CCC2(CCN(Cc3nccs3)CC2)CC1,> 20 µM (inactive)
4,O=C(c1cccc(F)c1)N1CCC2(CC1)CCN(c1ccccc1)CC2,> 20 µM (inactive)
5,COc1ccccc1-c1cc(NCc2cccs2)ncn1,> 20 µM (inactive)
6,Cc1ccccc1-c1ccc2ncnc(NC3CC3)c2c1,> 20 µM (inactive)
7,O=c1c(CCc2ccccc2)nc2cnc(N3CCNCC3)nc2n1Cc1ccc(F)cc1,> 20 µM (inactive)
8,Cc1noc(C)c1-c1ccc2ncnc(N(C)Cc3ccco3)c2c1,> 20 µM (inactive)
9,Cc1nc2cnc(N(C)C)nc2n(-c2ccccc2)c1=O,> 4 µM (inactive)
10,CC(=O)N1CCC2(CCCN(c3ccncc3)C2)CC1,> 20 µM (inactive)
11,O=c1c(-c2ccc(F)cc2)nc2cnc(N3CCOCC3)nc2n1C[C@H]1CCCO1,> 20 µM (inactive)
12,O=c1c(-c2ccccc2)nc2cnc(Nc3ccccc3)nc2n1C[C@H]1CCCO1,> 20 µM (inactive)
13,N#Cc1cccc(-c2cncnc2NCc2ccccc2)c1,> 20 µM (inactive)
14,COc1ccc(Oc2ncc3ncc(=O)n(C[C@H]4CCCO4)c3n2)cc1,> 20 µM (inactive)
15,COCCn1c(=O)c(-c2ccc(Cl)cc2)nc2cncnc21,> 20 µM (inactive)
16,CC(C)CN1CC2(CCN(S(=O)(=O)c3ccccc3)CC2)C1,> 20 µM (inactive)
17,COc1ccc(CNc2nc(-c3cccc(C#N)c3)nc3ccccc23)c(OC)c1,> 20 µM (inactive)
18,Cn1c(=O)c(-c2cccs2)nc2cnc(N3CCOCC3)nc21,> 20 µM (inactive)
19,COc1ccc(NC(=O)N2CCCC3(CCNCC3)C2)cc1,> 20 µM (inactive)
20,CCNc1ncc2nc(C)c(=O)n(CCOC)c2n1,> 20 µM (inactive)
